Source: PubChem
D3 antag: antagonists of human D3 dopamine receptor; max response, negative = inhibition, %; D3R cells, DiscoveRx beta-arrestin luminescence, antagonist mode; stronger effect = lower value; P35462; 360,000 tested, 2.5% active; AID 652054; in the data active = max response below about -50%; inconclusive = no clear call, values can overlap the other calls
Target sequence (P35462 whole entry, looked up): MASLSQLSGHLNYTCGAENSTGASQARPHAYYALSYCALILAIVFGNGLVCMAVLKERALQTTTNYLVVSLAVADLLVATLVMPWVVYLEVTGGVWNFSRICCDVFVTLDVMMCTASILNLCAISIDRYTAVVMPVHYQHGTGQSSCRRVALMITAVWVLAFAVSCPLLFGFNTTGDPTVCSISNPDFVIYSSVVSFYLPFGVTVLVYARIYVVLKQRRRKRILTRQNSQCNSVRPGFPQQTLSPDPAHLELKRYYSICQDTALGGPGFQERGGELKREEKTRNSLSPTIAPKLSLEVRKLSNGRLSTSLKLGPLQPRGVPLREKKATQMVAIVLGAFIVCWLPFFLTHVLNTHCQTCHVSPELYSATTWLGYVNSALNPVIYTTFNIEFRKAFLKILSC
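Cells expressing the human receptor were seeded at 1500 cells/well, incubated overnight at 37 degrees C in 5% CO2, then exposed to library compounds with dopamine controls for 90 minutes at 37 degrees C before luminescent detection.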
HepG2 viability: kills HepG2 cells in TGF-b inhibitor counter-screen | Potency, µM (titrated, usually from 46.1 µM), usual class: cytotoxic | AID 588856 | HepG2 CAGA-GFP viability, ATP luminescence, 18 h | 410,000 tested, 0.76% active
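CellTiter-Glo luminescence gave cytotoxicity after 18 hours at 37 degrees C. The cells were HepG2 CAGA-GFP in 1% FBS DMEM, stimulated with 500 pg/mL TGF-beta after compound addition. %Activity was normalised to no-cell wells (complete cell-killing) and DMSO (no toxicity), and curves were fitted and classified.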
S2 tox: cell viability loss in ATXN counter-screen | S2 cells (HEK-293 line with an ATXN2-luciferase reporter) viability, CellTiter-Fluor protease fluorescence, 24 h | Potency, µM (doses to about 56.7 µM), actives largely listed as cytotoxic | 400,000 tested, 0.49% active; note: nearly all actives have a fitted effect of over 40% in size
D3 ag: D3 dopamine receptor (human) agonism; P35462; D3R DiscoveRx beta-arrestin cells, luminescence, 90 min; max activation, %; 410,000 tested, 0.58% active; AID 652048; in the data active = max activation above about 30%
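Cells at 1500/well, incubated overnight, then treated with pinned compounds (dopamine as control) for 90 min at 37 degrees C. DiscoveRx reagent added for 30 - 60 minutes at room temperature; luminescence read.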
ATXN2 expr inh: inhibitors of ATXN2 expression. HEK-293 ATXN2-luciferase reporter, luminescence, 24 h. Potency, µM (series often up to 57 µM), most hits filed as inhibitors. 360,000 tested, 0.72% active. AID 1745845; note: nearly all actives have a fitted effect of over 55% in size
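ATXN2-luciferase reporter cells (luciferase flanked by upstream and downstream ATXN2 gene portions) were treated 24 h at 37 °C with compounds at up to 57 uM. SteadyGlo luminescence gave expression; GF-AFC fluorescence gave viability.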
TGFb inhibitor: blocks TGF-b signaling; HepG2 CAGA-GFP TGF-b/SMAD3 reporter, GFP fluorescence, 18 h; TGF-beta stimulated, 500 pg/mL final; Potency, µM (doses to about 46.1 µM), most hits filed as inhibitors; 410,000 tested, 1.2% active; note: nearly all actives have a fitted effect of over 65% in size
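Cell-based qHTS in HEPG2 carrying a CAGA-GFP Smad reporter; compounds added before 500 pg/mL final TGF-beta, 18 h incubation at 37 degrees C, GFP fluorescence quantified per cell by imaging cytometry.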
A number is an active result; ! = repeats disagree. A selection: hits, their analogues and other compounds. The true share with any hit is near 4.7%. Unless noted, calls come from the whole dose curve; as a rule, active = well fitted curve in the direction sought with a large enough effect; inconclusive = small, poorly fitted or top-dose-only effect, or another doubt; inactive = no such curve, though single readings can be large; an effect the other way counts as inactive or inconclusive.

Screening O=C(Nc1ccccc1F)C(Cc1ccccc1)n1cccc1 (stereo unspecified) returned HepG2 viability inactive, D3 ag inactive and TGFb inhibitor inactive.
For CN(C)c1ccc(Nc2cc(Cl)ncn2)cc1 the results were D3 antag inactive, HepG2 viability inactive, S2 tox inactive, D3 ag inactive and TGFb inhibitor inactive.
`Cc1ccc(N2CC(C(=O)NCCS(=O)(=O)N3CCN(c4ccc(F)cc4)CC3)CC2=O)cc1` (stereo unspecified) gave D3 antag inactive, HepG2 viability 1µM!, S2 tox inactive, D3 ag inactive, ATXN2 expr inh inactive and TGFb inhibitor inactive.
For CN(C)C(=S)SC(=S)N(C)C the results were S2 tox 2.5µM, D3 ag inactive and ATXN2 expr inh 2.5µM.
`Cc1ccc(S(=O)(=O)CCC(=O)c2ccc(O)cc2O)cc1` gave D3 antag -59.1, HepG2 viability 11.2µM, S2 tox inactive, D3 ag inactive, ATXN2 expr inh inactive and TGFb inhibitor 11.2µM.
For CCC1(c2ccccc2)NC(=O)N(CC(=O)NNC(=O)CCN2CCN(c3ccccc3)CC2)C1=O (stereo unspecified) the results were D3 antag -56, HepG2 viability inactive, S2 tox inactive, D3 ag inactive, ATXN2 expr inh inactive and TGFb inhibitor inactive.
Screening Cc1cc(C)n(-c2nc(NC(C)C)nc(NC(C)C)n2)n1 returned D3 antag -51, HepG2 viability inactive, S2 tox inactive, D3 ag inactive, ATXN2 expr inh inactive and TGFb inhibitor inconclusive.
Screening CC(C)n1c(O)c(/C=C2\C=NN=C2c2ccccc2)sc1=S returned D3 antag inactive, HepG2 viability 16µM, S2 tox inactive, D3 ag inactive, ATXN2 expr inh inactive and TGFb inhibitor inconclusive.
`CC(C)(C)[C@@H]1COC(=O)[C@H](Cc2ccc(F)cc2)C/C=C\C[C@@H](CC(=O)N(CCO)Cc2ccccc2)C(=O)N1` gave D3 antag inactive, HepG2 viability inactive, S2 tox inconclusive, D3 ag 42.2, ATXN2 expr inh inactive and TGFb inhibitor inconclusive.
For COc1cc(N(C)C)c(OC)cc1/C=C1\Cc2ccccc2C1=O the results were HepG2 viability inactive and TGFb inhibitor inactive.
`CN(C)c1nc2cc3c(cc2cc1CN(CC1CCCO1)C(=O)/C=C/c1cccs1)OCO3` (stereo unspecified) gave S2 tox inactive.
Screening COc1ccc(NC(=O)CN2CCN(Cc3ccc(F)cc3)S2(=O)=O)cc1Cl returned HepG2 viability inactive, S2 tox inactive, D3 ag inactive, ATXN2 expr inh inactive and TGFb inhibitor inactive.
Screening Cc1oc2ncn(CC(C)C)c(=O)c2c1C(=O)Nc1ccc(Cl)cn1 returned HepG2 viability inactive, S2 tox inactive, D3 ag inactive, ATXN2 expr inh inactive and TGFb inhibitor inactive.
Screening CC1(C)CCN2CCC(C)(C)c3c(O)ccc1c32 returned D3 antag inactive, HepG2 viability inactive, S2 tox inconclusive, D3 ag inactive, ATXN2 expr inh 3.16µM and TGFb inhibitor inactive.
`Cc1c(Cl)c(-c2n[nH]c(=S)n2Cc2ccco2)nn1C` gave D3 antag -54, HepG2 viability inactive, S2 tox inactive, D3 ag inactive, ATXN2 expr inh inactive and TGFb inhibitor inactive.
`O=C(NCc1ccccc1Cl)c1cnc(N2CCCCC2)c2ccccc12` gave HepG2 viability inactive, D3 ag inactive and TGFb inhibitor inconclusive.
Screening N#C/C(=C/c1ccc(N2CCCCC2)o1)c1cccc(F)c1 returned D3 antag -69, HepG2 viability inactive, S2 tox inactive, D3 ag inactive, ATXN2 expr inh inactive and TGFb inhibitor inactive.
`CCc1n[nH]c(=S)n1/N=C/c1ccc(-c2ccc(Br)cc2)o1` gave D3 antag -146, HepG2 viability inactive, S2 tox inconclusive, D3 ag inactive and TGFb inhibitor inconclusive.
CC(C)(C)c1ccc(CN2CCN(C(c3ccccc3)c3ccc(Cl)cc3)CC2)cc1 (stereo unspecified) was read as D3 ag inactive.
Screening COc1cc(C(C)C)c2c(c1)S(=O)(=O)N(COc1cc(=O)n3cccc(OCCN4CCCCC4)c3n1)C2=O returned ATXN2 expr inh inactive.
Screening Cc1cccc(-c2nc3c(cnn3-c3ccccc3)c(=O)n2-c2ccc(Br)cc2)c1 returned HepG2 viability inactive, D3 ag inactive and TGFb inhibitor inactive.
For Cc1ccc(Cn2c(CO)cnc2SCC(=O)NCc2ccccc2Cl)cc1 the results were HepG2 viability inactive, S2 tox inactive, D3 ag inactive, ATXN2 expr inh inactive and TGFb inhibitor inconclusive.
Screening COc1ccc(C)cc1NC(=O)CSc1nc(=O)n(Cc2ccccn2)c2c1CCC2 returned HepG2 viability inactive, S2 tox inactive, D3 ag inactive, ATXN2 expr inh inactive and TGFb inhibitor 8.9µM.
CCOc1ccc(C(=O)NCCn2cc(SCC(=O)Nc3ccc4c(c3)OCCO4)c3ccccc32)cc1 was read as HepG2 viability inactive, S2 tox inconclusive, D3 ag inactive, ATXN2 expr inh inactive and TGFb inhibitor inconclusive.
Screening Cc1cccc(OCCNc2cc(N3CCN(C)CC3)ccc2[N+](=O)[O-])c1 returned D3 antag -65, HepG2 viability inactive, S2 tox inconclusive, D3 ag inactive, ATXN2 expr inh inactive and TGFb inhibitor inactive.
`Cn1cc(CN2CCC(C3(c4ccccn4)NC(=O)N(CC4CCCO4)C3=O)CC2)c2ccccc21` (stereo unspecified) gave S2 tox inactive.
`CCC(CC)C(=O)Nc1nnc(SCc2cc(=O)n3cccc(C)c3n2)s1` gave HepG2 viability inactive, D3 ag 62.4 and TGFb inhibitor inconclusive.
For Cc1ccc(C(=O)NNc2cc(N3CCCC3)nc(N3CCCC3)n2)cc1 the results were D3 antag -52, HepG2 viability inactive, S2 tox inactive, D3 ag inactive, ATXN2 expr inh inactive and TGFb inhibitor inactive.
For COCCNC(=O)c1onc(CCl)c1C(=O)OC the results were D3 antag inactive, HepG2 viability inactive, S2 tox inactive, D3 ag inactive, ATXN2 expr inh inactive and TGFb inhibitor inactive.
`COc1cc2ccccc2cc1C(=O)N1CCN(c2nc3c(F)cc(F)cc3s2)CC1` gave HepG2 viability inactive, S2 tox inactive, D3 ag inactive, ATXN2 expr inh inconclusive and TGFb inhibitor 7.1µM.
